In PubChem BioAssay AID493170 (National Center for Advancing Translational Sciences (NCATS), 2011):
Records with an inconclusive call do not appear. Active and inactive are the calls of the source. Calls come from the whole dose curve; as a rule, active = well fitted inhibition curve with a large enough effect; inconclusive = small, poorly fitted or top-dose-only effect, or effect the other way; inactive = flat fitted curve, though single readings scatter.

These compounds were tested against Ubiquitin carboxyl-terminal hydrolase 2 (Homo sapiens) (UniProt O75604) (assay: Ub-rhodamine 110 based assay for inhibitors Ubiquitin-specific Protease USP2a). Conditions: USP2a Ub-rhodamine110 cleavage, fluorescence; series mostly up to 38.3 µM; activity change, negative = inhibition: at the top concentration.
Outline: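 Kinetic fluorescence (485/531 nm) read each minute over 7 min after adding Ub-Rhod110 (150 nM final) to USP2a (5 nM final). The enzyme had 30 min RT exposure to compounds beforehand in Tris pH 8.0 buffer with CaCl2, CHAPS and beta-ME.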
% is set by controls: 0 for no effect and ±100 for the full control effect; potency is the fitted concentration of half-maximal effect.
Note: nearly all actives have a fitted effect of over 50% in size.

Chain of Ubiquitin carboxyl-terminal hydrolase 2 (Homo sapiens) (O75604 whole entry, looked up): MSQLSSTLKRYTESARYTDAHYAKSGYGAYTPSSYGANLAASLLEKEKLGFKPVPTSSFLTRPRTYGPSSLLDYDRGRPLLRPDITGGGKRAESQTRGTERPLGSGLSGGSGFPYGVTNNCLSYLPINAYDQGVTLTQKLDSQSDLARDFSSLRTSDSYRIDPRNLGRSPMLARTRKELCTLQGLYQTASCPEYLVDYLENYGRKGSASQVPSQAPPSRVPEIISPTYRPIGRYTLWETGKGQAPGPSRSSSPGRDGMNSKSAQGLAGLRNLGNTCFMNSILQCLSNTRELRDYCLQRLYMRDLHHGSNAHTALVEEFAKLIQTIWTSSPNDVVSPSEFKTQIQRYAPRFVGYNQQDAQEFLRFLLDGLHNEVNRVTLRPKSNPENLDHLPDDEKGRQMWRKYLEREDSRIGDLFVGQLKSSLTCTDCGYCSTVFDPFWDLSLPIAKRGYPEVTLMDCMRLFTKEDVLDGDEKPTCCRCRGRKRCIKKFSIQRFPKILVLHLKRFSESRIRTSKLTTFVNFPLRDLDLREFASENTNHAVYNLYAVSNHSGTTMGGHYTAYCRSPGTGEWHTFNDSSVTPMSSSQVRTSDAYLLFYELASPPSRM

Structure (SMILES) | activity change, negative = inhibition | Potency
Cc1cc(Cl)ccc1NC(=S)NCCCN1CCCC1=O | 3.42% (inactive) | –
O=C(OCC1OC(n2ncc(=O)[nH]c2=O)C(OC(=O)c2ccccc2)C1OC(=O)c1ccccc1)c1ccccc1 (centres undefined) | – | 4.47 µM (active)
COC(=O)c1cc2sc(Cl)cc2n1Cc1nc(-c2ccccc2)oc1C | 0.719% (inactive) | –
O=C(Nn1c(SCc2ccc([N+](=O)[O-])cc2)nc2ccccc2c1=O)c1ccc(F)cc1 | – | 10 µM (active)
CC(=O)c1ccc2c(c1)C1C=CCC1C(C(=O)O)N2 (centres undefined) | – | 10 µM (active)
CC(OC(=O)c1nsc(Cl)c1Cl)C(=O)NCc1ccco1 (centres undefined) | 4.12% (inactive) | –
O=C(COc1ccccc1)NCCSc1ccccc1 | 4.88% (inactive) | –
Cc1ccc(CNC(=O)CCNS(=O)(=O)c2ccc(C)cc2)cc1 | -6.2% (inactive) | –
CCC(CO)Oc1cc(NCc2cccc(C)c2)c2ncn(C(C)C)c2c1 (centres undefined) | -5.97% (inactive) | –
COc1ccc(NC(=O)CSc2nnc(-c3ccccc3Cl)n2Cc2ccco2)c(OC)c1 | -3.93% (inactive) | –
COCCCNC(=O)C1CCN(c2nc(C)cc(C)n2)CC1 | -9.82% (inactive) | –
Cc1ccc2[nH]c(=O)c(COC(=O)c3ccccn3)cc2c1 | -8.08% (inactive) | –
CSCCC(NC(=O)c1cc(C(C)(C)C)oc1C)C(=O)O (centres undefined) | -9.93% (inactive) | –
CC(C)Cn1c(SCC(N)=O)nnc1-c1cccc(S(=O)(=O)N2CCOCC2)c1 | -7.07% (inactive) | –
O=C(/C=C\c1ccco1)c1ccc(NC(=O)c2ccco2)cc1 | – | 10 µM (active)
COCCn1nnnc1CN(CCc1ccccc1)Cc1cc2ccc(C)cc2[nH]c1=O | -6.85% (inactive) | –
COC(=O)C1CCN(C(=O)c2cc(-c3ccco3)nc3ccccc23)CC1 | – | 3.55 µM (active)
COC(=O)CC1Oc2ccc(C)cc2NC1=O (centres undefined) | -1.3% (inactive) | –
Cc1ccc(C(=O)N(c2c(C)n(C)n(-c3ccccc3)c2=O)C(C)C)cc1 | 12.9% (inactive) | –
COc1cc(C)c(S(=O)(=O)NCc2ccc3c(c2)OCO3)cc1C | -4.79% (inactive) | –

Structure (SMILES) | activity change, negative = inhibition | Potency
Cc1ccc(C2(C)NC(=O)N(CC(=O)c3ccc(Cl)s3)C2=O)cc1 (centres undefined) | – | 11.2 µM (active)
Cc1cc(C(=O)OCC(=O)c2cccc([N+](=O)[O-])c2)c2cccc(C)c2n1 | – | 10 µM (active)
COc1cccc(/C=N/n2c(SC)nnc2-c2ccccc2)c1O | -15.9% (inactive) | –
COC(=O)c1[nH]c2cc(OC)ccc2c1N | -7.95% (inactive) | –
CCOc1ccc(C(=O)c2ccc(OCC)c(N)c2)cc1N | -6.4% (inactive) | –
Cc1ccc(-c2c(C#N)c(N)nc3c2CCCCC3)o1 | -15.5% (inactive) | –
COc1cc(/C=C/c2cc[n+](C)cc2)ccc1OCC(=O)Nc1ccc(Cl)c(Cl)c1 | -14.5% (inactive) | –
O=C(Nc1ccc2nc(-c3ccco3)c(-c3ccco3)nc2c1)N1CCN(c2ccccn2)CC1 | – | 3.55 µM (active)
COc1ccc(/C=C(\NC(=O)c2ccc(OC)c(OC)c2)C(=O)N2CCN(C)CC2)cc1 | -5.21% (inactive) | –
CCOc1ccc(S(=O)(=O)N(CC(=O)O)c2ccccc2)cc1 | 3.71% (inactive) | –
CCN1C(=O)CSc2ccc(C(=O)NC3CCCCC3)cc21 | 1.71% (inactive) | –
Cc1ccc(/C(N)=N/OC(=O)Oc2ccccc2)cc1 | -15.3% (inactive) | –
O=C(NCCC1=CCCCC1)C1CCCN(S(=O)(=O)c2cnc[nH]2)C1 (centres undefined) | -14.8% (inactive) | –
CCOC(=O)N1CCN(S(=O)(=O)c2ccc(C)cc2)C1c1ccc(OC)cc1 (centres undefined) | -18.1% (inactive) | –
CC1CCCCN1CCNC(=O)CC1Oc2ccccc2NC1=O (centres undefined) | -15.9% (inactive) | –
CC(C)C(=O)N=c1sc2cc(F)cc(F)c2n1C | -9.69% (inactive) | –
Cc1cccn2c(=O)c3cc(C(=O)NCCN4CCOCC4)c(=N)n(CCN4CCOCC4)c3nc12 | -12.3% (inactive) | –
COc1cccc(N2CCN(C(=O)CN(C)S(=O)(=O)c3ccc4c(c3)CCC(=O)N4)CC2)c1 | -5.91% (inactive) | –
O=[N+]([O-])c1cc(-c2ccc(/C=N\n3cnnc3)o2)cc([N+](=O)[O-])c1 | – | 11.2 µM (active)
